Experiment [1] concerns the target human Caspase 2 (CASP2), CASP2 (gene 835) (UniProt P42575). The experiment is described as follows: NVS_ENZ_hCASP2: NovaScreen (NVS) Enzymatic Assay for human Caspase 2 (CASP2) (AID 2283135). Summed up:
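E. coli-expressed enzyme in a cell-free protease assay, fluorescence read 1 h after dosing. Compounds at 25 uM in duplicate, with concentration-response up to 50 uM for hits; loss of signal against DMSO baseline.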

In experiment [2] the target is human Fibroblast Growth Factor Receptor 1 (FGFR1), FGFR1 (gene 2260) (UniProt P11362). Kind of experiment: NVS_ENZ_hFGFR1: NovaScreen (NVS) Enzymatic Assay for human Fibroblast Growth Factor Receptor 1 (FGFR1) (AID 2283159). Summed up: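 Cell-free recombinant kinase with fluorescent substrate, product separated by electrophoretic mobility shift; read 1 hour after dosing, loss of signal relative to DMSO. Initial screen in duplicate at 25 uM, actives followed in concentration series.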
Sequence of human Fibroblast Growth Factor Receptor 1 (FGFR1), FGFR1 (gene 2260) (P11362 whole entry, looked up): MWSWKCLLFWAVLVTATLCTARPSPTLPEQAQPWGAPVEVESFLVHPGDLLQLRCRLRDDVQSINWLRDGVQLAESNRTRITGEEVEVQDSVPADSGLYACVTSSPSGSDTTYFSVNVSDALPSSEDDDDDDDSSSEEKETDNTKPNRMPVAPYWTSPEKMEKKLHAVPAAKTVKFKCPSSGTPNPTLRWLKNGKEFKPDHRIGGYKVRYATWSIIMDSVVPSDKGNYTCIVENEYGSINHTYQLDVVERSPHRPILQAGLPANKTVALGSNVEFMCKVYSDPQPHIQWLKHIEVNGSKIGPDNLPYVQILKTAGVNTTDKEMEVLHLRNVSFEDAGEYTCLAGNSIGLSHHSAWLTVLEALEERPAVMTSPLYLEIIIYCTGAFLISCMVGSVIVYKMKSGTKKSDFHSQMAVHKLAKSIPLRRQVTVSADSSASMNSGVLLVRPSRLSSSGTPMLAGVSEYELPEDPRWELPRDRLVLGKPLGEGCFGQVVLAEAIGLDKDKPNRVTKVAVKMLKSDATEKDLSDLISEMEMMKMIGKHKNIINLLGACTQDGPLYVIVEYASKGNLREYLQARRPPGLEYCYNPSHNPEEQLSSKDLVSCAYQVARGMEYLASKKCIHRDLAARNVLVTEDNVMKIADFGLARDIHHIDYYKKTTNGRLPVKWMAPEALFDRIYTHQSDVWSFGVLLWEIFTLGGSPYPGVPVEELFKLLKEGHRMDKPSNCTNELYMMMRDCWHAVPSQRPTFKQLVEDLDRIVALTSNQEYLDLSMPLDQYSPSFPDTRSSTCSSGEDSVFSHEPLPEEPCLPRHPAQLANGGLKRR

For experiment [3], the target named is human Tyrosine Protein Kinase Receptor Tie-2 (Tie2), TEK (gene 7010) (UniProt Q02763). Kind of experiment: NVS_ENZ_hTie2: NovaScreen (NVS) Enzymatic Assay for human Tyrosine Protein Kinase Receptor Tie-2 (Tie2) (AID 2283225). The method in brief: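 Recombinant human Tie2 kinase activity was read cell-free by fluorescence with electrophoretic mobility shift, 1 hour after dosing. The screen used 25 uM in duplicate, then concentration-response up to 50 uM. Signal loss was scored against DMSO.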
Sequence of human Tyrosine Protein Kinase Receptor Tie-2 (Tie2), TEK (gene 7010) (Q02763 whole entry, looked up): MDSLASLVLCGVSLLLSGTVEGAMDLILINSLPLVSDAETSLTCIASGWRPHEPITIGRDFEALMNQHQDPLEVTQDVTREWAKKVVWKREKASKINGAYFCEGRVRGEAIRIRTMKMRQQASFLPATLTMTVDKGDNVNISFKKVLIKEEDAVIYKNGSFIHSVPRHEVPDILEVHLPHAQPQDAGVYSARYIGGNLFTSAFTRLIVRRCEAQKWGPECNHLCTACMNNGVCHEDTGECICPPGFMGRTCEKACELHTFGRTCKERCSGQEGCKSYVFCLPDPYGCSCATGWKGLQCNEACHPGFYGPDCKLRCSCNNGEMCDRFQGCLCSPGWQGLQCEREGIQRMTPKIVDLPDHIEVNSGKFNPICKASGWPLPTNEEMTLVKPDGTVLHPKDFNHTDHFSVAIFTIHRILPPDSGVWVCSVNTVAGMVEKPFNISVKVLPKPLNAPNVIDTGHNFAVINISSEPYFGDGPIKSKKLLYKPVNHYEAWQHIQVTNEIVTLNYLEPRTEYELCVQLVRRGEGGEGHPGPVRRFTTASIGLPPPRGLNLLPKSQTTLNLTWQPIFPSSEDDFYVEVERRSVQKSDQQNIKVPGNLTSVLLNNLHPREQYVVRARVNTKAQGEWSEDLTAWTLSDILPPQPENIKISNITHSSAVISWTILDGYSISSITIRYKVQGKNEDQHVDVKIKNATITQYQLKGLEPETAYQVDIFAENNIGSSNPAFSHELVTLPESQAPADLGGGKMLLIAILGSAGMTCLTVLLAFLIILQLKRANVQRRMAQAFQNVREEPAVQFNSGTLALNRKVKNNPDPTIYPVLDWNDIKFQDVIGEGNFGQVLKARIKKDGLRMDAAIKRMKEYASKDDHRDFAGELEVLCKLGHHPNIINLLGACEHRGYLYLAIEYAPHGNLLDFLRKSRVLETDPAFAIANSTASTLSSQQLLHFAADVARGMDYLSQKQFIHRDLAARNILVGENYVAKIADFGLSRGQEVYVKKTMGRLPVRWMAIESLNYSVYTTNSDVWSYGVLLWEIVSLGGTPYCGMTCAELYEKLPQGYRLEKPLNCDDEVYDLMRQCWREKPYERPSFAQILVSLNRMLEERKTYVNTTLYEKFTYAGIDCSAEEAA

Experiment [4] has as its target rat Oxytocin Receptor (OXT), Oxtr (gene 25342) (UniProt P70536). Kind of experiment: NVS_GPCR_rOXT: NovaScreen (NVS) G Protein-Coupled Receptor Assay for rat Oxytocin Receptor (OXT) (AID 2283330). Summed up:
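Radioligand displacement on rat uterine membranes, 1 h incubation, filter-based scintillation counting. Chemicals were screened in duplicate at 25 uM, and those passing threshold were retested in concentration-response up to 50 uM. Loss of binding was fitted versus DMSO.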

Experiment [5] addresses human Aurora Kinase A - serine/threonine-protein Kinase 6 (AurA), AURKA (gene 6790) (UniProt O14965). The experiment is described as follows: NVS_ENZ_hAurA: NovaScreen (NVS) Enzymatic Assay for human Aurora Kinase A - serine/threonine-protein Kinase 6 (AurA) (AID 2283142). The method in brief: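 Cell-free enzymatic assay with human Aurora A, 1 hour after dosing. Fluorescent substrate turnover detected after electrophoretic mobility shift separation of substrate and product. Screened at 25 uM, actives retested in concentration-response up to 50 uM.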

For experiment [6], the target named is human Epidermal Growth Factor Receptor (EGFR), EGFR (gene 1956) (UniProt P00533). Kind of experiment: NVS_ENZ_hEGFR: NovaScreen (NVS) Enzymatic Assay for human Epidermal Growth Factor Receptor (EGFR) (AID 2283151). The method in brief: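 Cell-free kinase assay, fluorescence plus electrophoretic mobility shift separating substrate and product, read 1 hour after dosing; loss of signal vs DMSO. Duplicate screen at 25 uM, then concentration-response to 50 uM.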
Sequence of human Epidermal Growth Factor Receptor (EGFR), EGFR (gene 1956) (P00533 whole entry, looked up): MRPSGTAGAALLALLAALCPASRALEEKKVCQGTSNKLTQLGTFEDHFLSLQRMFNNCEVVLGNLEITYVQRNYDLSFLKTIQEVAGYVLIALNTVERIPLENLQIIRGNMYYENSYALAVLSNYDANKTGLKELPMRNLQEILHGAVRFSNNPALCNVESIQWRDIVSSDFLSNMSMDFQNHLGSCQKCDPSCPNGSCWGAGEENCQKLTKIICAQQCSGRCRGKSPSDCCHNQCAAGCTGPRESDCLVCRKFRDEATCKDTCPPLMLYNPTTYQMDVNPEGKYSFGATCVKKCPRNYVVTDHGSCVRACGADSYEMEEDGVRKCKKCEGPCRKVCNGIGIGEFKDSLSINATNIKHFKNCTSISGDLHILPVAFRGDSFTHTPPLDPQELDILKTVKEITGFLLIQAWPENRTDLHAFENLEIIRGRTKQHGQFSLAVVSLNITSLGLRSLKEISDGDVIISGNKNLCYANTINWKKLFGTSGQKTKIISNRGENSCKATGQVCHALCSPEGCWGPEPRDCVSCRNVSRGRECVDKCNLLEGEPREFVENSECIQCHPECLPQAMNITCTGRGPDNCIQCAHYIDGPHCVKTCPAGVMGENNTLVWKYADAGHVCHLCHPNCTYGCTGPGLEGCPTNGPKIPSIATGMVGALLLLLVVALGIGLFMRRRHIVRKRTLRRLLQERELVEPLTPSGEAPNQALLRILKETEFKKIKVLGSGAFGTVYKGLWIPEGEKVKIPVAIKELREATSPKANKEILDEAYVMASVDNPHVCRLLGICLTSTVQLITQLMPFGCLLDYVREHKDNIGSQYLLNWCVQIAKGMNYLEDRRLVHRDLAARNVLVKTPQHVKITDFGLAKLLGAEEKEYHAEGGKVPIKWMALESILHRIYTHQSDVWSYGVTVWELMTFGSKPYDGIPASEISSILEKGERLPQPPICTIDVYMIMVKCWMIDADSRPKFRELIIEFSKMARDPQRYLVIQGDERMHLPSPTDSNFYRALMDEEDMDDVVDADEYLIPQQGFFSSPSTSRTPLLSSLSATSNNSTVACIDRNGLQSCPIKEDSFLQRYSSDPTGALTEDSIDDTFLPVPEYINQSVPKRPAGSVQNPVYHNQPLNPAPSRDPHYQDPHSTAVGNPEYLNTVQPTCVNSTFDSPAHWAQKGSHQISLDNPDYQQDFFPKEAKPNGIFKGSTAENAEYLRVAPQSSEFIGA

The target of experiment [7] is human Matrix Metalloproteinase-1 (MMP1), MMP1 (gene 4312) (UniProt P03956). Kind of experiment: NVS_ENZ_hMMP1: NovaScreen (NVS) Enzymatic Assay for human Matrix Metalloproteinase-1 (MMP1) (AID 2283181). The method in brief:
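Human MMP1 enzyme activity measured by fluorescence 1 h after dosing, cell-free, with a specific substrate. Screened in duplicate at 25 uM; hits (e.g. 30% inhibition) run in concentration-response up to 50 uM; loss of signal versus DMSO.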

For experiment [8], the target named is human Phosphatase and Tensin Homolog (PTEN), PTEN (gene 5728) (UniProt P60484). Kind of experiment: NVS_ENZ_hPTEN: NovaScreen (NVS) Enzymatic Assay for human Phosphatase and Tensin Homolog (PTEN) (AID 2283203). The method in brief: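 Cell-free recombinant human PTEN with fluorescent substrate; product separated by electrophoretic mobility shift and read by fluorescence 1 h after dosing. Primary screen in duplicate at 25 uM, actives followed in concentration series versus DMSO.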

Experiment [9] concerns the target human Protein Tyrosine Phosphatase Non-receptor Type 2 (PTPN2), PTPN2 (gene 5771) (UniProt P17706). Kind of experiment: NVS_ENZ_hPTPN2: NovaScreen (NVS) Enzymatic Assay for human Protein Tyrosine Phosphatase Non-receptor Type 2 (PTPN2) (AID 2283207). Summed up: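 Cell-free recombinant enzyme with fluorescent substrate, product separated by electrophoretic mobility shift; read 1 h after dosing. Primary screen single concentration (25 uM) in duplicate; actives followed in concentration series; loss of signal versus DMSO.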

Experiment [10] addresses human Raf-1 Proto-Oncogene, serine/threonine Kinase (RAF1), RAF1 (gene 5894) (UniProt P04049). The experiment is described as follows: NVS_ENZ_hRAF1: NovaScreen (NVS) Enzymatic Assay for human Raf-1 Proto-Oncogene, serine/threonine Kinase (RAF1) (AID 2283216). Summed up: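 Cell-free recombinant kinase with specific fluorescent substrate, product separated by electrophoretic mobility shift; read 1 h after dosing. Primary screen at 25 uM in duplicate; hits then run in concentration-response up to 50 uM, fitted as loss of signal versus DMSO.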

Experiment [11] addresses rat Monoamine Oxidase, MAO-B, Peripheral (MAOBP), Maob (gene 25750) (UniProt P19643). The experiment is described as follows: NVS_ENZ_rMAOBP: NovaScreen (NVS) Enzymatic Assay for rat Monoamine Oxidase, MAO-B, Peripheral (MAOBP) (AID 2283242).
The test system of experiment [12] is rat Monoamine Oxidase, MAO-A, Central (MAOAC), gene 29253. The experiment is described as follows: NVS_ENZ_rMAOAC: NovaScreen (NVS) Enzymatic Assay for rat Monoamine Oxidase, MAO-A, Central (MAOAC) (AID 2283243).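 Further: potency refers to inhibition seen as signal drop below DMSO baseline.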 Summed up: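 Inhibition of rat brain-derived MAO-A was read by scintillation counting after 1.5 h exposure. Compounds screened first at 25 uM in duplicate, then in dose series if active.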

The next experiment has as its target PPP2CA (gene 5515) (UniProt P67775). The experiment is described as follows: NVS_ENZ_hPPP2CA: NovaScreen (NVS) Enzymatic Assay for human Protein Phosphatase 2 Aatalytic subunit Alpha (PPP2CA) (AID 2283199). Summed up:
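Recombinant human PPP2CA with fluorescent substrate; product separated from substrate by electrophoretic mobility shift, read 1.33 h after dosing. Duplicate single-point at 25 uM, then singleton concentration-response up to 50 uM; loss of signal versus DMSO.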

Experiment [13] concerns the target rat Monoamine Oxidase, MAO-B, Central (MAOBC), Maob (gene 25750) (UniProt P19643). Kind of experiment: NVS_ENZ_rMAOBC: NovaScreen (NVS) Enzymatic Assay for rat Monoamine Oxidase, MAO-B, Central (MAOBC) (AID 2283238). Summed up:
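Compounds were first tested in duplicate at 25 uM against MAO-B from rat brain tissue; those passing the inhibition threshold were retested in concentration series up to 50 uM. Radiodetection by scintillation counting at 1.17 h, analysed against DMSO baseline.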

Experiment [14] has as its target human Neonicotinoid receptor (NNR), CHRNA2 (gene 1135) (UniProt Q15822). The experiment is described as follows: NVS_LGIC_hNNR_NBungSens: NovaScreen (NVS) Ligand-Gated Ion Channel Assay for human Neonicotinoid receptor (NNR) (AID 2283313). Summed up: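 Radioligand displacement on human neuroblastoma membranes, 2 h, filter-based scintillation counting. Primary screen in duplicate at 25 uM; chemicals passing threshold (e.g. 30% inhibition) run singleton concentration-response to 50 uM; loss of binding fitted versus DMSO.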

Experiment [15] has as its target rat Corticotropin Releasing Factor Receptor (CRF), Crhr1 (gene 58959) (UniProt P35353). The experiment is described as follows: NVS_GPCR_rCRF: NovaScreen (NVS) G Protein-Coupled Receptor Assay for rat Corticotropin Releasing Factor Receptor (CRF) (AID 2283300). The method in brief: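 Rat cortical membranes used as receptor source in a radioligand competitive displacement binding assay; scintillation read 2 h after dosing. Primary screen run in duplicate at 25 uM; loss of signal versus DMSO baseline indicates binding.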

The target in experiment [16] is rat Acetylcholinesterase (AChE), Ache (gene 83817) (UniProt P37136). The experiment is described as follows: NVS_ENZ_rAChE: NovaScreen (NVS) Enzymatic Assay for rat Acetylcholinesterase (AChE) (AID 2283233). The method in brief:
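Rat brain membrane acetylcholinesterase activity measured colorimetrically 0.33 h after compound addition, loss of signal relative to DMSO. Primary screen in duplicate at 25 uM; actives re-run as concentration-response with 50 uM top concentration.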

The target of experiment [17] is human NIMA (Never In Mitosis Gene A)-Related Kinase 2 (NEK2), NEK2 (gene 4751) (UniProt P51955). The experiment is described as follows: NVS_ENZ_hNEK2: NovaScreen (NVS) Enzymatic Assay for human NIMA (Never In Mitosis Gene A)-Related Kinase 2 (NEK2) (AID 2283188). Summed up: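 Cell-free NEK2 enzyme activity after 1 h exposure, read by fluorescence with electrophoretic mobility shift separating substrate and product. Primary screen in duplicate at 25 uM; actives then run as concentration series. Loss of signal versus DMSO scored.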

In experiment [18] the target is Voltage-dependent N-type calcium channel subunit alpha-1B (Rattus norvegicus) (UniProt Q02294). Kind of experiment: NVS_IC_rCaChN: NovaScreen (NVS) Ion Channel Assay for rat Calcium Channel, Type N (CaChN) (AID 2283317).
For experiment [19], the target named is human Protein Tyrosine Phosphatase Receptor Type C (PTPRC), PTPRC (gene 5788) (UniProt P08575). The experiment is described as follows: NVS_ENZ_hPTPRC: NovaScreen (NVS) Enzymatic Assay for human Protein Tyrosine Phosphatase Receptor Type C (PTPRC) (AID 2283212). The method in brief:
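Yeast-extracted human PTPRC used in a cell-free colorimetric enzyme activity read-out, 1 h after dosing. Primary screen in duplicate at 25 uM; actives rerun in concentration-response up to 50 uM, DMSO as baseline.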

Records with an inconclusive call do not appear. Active and inactive are the calls of the source. How the source made its calls: active means hit-call score of the fitted dose curve at least 0.9, where 1 is the maximum; inconclusive means response in the unintended direction; inactive means score below 0.9.

Sequence of human Raf-1 Proto-Oncogene, serine/threonine Kinase (RAF1), RAF1 (gene 5894) (P04049 whole entry, looked up): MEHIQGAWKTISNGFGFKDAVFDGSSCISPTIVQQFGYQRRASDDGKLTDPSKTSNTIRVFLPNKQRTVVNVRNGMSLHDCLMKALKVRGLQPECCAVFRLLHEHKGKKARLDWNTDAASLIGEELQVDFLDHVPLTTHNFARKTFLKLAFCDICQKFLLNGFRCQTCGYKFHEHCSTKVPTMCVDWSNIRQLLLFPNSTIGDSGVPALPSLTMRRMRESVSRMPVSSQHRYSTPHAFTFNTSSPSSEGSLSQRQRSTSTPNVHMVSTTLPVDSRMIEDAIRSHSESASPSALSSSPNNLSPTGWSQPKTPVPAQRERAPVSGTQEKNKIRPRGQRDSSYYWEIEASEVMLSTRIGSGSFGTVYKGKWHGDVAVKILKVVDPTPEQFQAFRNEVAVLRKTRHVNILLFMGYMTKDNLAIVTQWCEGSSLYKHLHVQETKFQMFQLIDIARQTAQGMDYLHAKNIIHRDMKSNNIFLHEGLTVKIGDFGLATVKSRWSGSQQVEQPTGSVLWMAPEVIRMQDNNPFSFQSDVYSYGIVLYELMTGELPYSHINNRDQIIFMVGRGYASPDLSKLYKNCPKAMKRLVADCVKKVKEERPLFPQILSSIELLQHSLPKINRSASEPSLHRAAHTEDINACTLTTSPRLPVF
Sequence of human Aurora Kinase A - serine/threonine-protein Kinase 6 (AurA), AURKA (gene 6790) (O14965 whole entry, looked up): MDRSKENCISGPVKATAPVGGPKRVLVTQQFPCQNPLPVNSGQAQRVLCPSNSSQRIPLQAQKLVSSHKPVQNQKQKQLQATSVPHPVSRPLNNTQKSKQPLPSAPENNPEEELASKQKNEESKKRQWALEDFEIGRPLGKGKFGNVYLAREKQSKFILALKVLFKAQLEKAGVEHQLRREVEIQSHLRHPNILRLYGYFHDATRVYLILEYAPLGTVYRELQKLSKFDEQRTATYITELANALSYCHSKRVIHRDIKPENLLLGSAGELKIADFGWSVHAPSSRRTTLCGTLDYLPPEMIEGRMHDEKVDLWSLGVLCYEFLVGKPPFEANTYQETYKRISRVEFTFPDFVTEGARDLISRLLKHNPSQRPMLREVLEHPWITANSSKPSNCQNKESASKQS
Sequence of human Caspase 2 (CASP2), CASP2 (gene 835) (P42575 whole entry, looked up): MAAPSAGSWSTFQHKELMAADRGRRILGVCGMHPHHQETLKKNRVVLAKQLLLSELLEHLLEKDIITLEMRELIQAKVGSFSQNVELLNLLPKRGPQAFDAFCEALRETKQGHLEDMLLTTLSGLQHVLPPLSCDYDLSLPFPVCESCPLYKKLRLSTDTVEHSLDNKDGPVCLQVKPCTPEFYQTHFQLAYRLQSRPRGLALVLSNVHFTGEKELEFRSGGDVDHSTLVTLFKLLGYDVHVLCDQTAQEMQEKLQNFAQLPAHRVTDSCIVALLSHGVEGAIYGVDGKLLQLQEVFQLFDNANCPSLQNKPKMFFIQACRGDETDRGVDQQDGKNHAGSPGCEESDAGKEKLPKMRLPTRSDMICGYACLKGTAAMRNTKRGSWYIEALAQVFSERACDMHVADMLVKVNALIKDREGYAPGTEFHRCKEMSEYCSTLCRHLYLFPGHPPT
Sequence of PPP2CA (gene 5515) (P67775 whole entry, looked up): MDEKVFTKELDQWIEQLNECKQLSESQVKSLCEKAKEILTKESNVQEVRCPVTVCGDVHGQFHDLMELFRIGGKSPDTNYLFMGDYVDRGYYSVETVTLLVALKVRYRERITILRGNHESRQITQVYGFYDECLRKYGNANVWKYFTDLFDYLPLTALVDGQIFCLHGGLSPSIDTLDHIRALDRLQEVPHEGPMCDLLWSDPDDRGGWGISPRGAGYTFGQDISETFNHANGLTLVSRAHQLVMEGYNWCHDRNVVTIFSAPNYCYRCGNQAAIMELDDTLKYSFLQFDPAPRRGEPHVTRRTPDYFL

On to `CCN(CC)C(=O)c1cc(S(=O)(=O)Cc2ccccc2)c(N2CCC(c3ccccc3)CC2)cc1N(CC)CCN(C)C`, for which the compound was classed as inactive in experiment [1], in experiment [2] and in experiment [3]. Besides, in experiment [4], the AC50 is 6.13 µM (active).
`O=S1(=O)CCCO1`: the result in [5] was inactive.
Consider `NCCO`, for which the outcome in [5], in experiment [6], in experiment [2], in experiment [7], in experiment [8] and in [9] was inactive. In addition, the call in [10], in experiment [3] and in [11] was inactive.
For `Cc1cccc2ccccc12`, the result in experiment [1] was inactive.
For the compound `CC(C)(O)c1coc(S(=O)(=O)NC(=O)Nc2c3c(cc4c2CCC4)CCC3)c1`, the outcome in experiment [1] and in [8] was inactive.
Take `O=[N+]([O-])c1ccc(O)cc1`: the result in [1] was inactive. Moreover, the AC50 in experiment [12] was 16.6 µM (active).
Regarding `COC(=O)CC(=O)OC`, in experiment [1], the compound was classed as inactive.
In the case of `CCN(Cc1cccc(S(=O)(=O)O)c1)c1ccc(C(=C2C=CC(=[N+](CC)Cc3cccc(S(=O)(=O)O)c3)C=C2)c2ccccc2S(=O)(=O)[O-])cc1`, in experiment [6], the AC50 was 12.1 µM (active). In the experiment with PPP2CA (gene 5515), the compound was classed as inactive.
In the case of `COc1ccc(OC(F)(F)F)cc1CN[C@H]1CCCN[C@H]1c1ccccc1`, the call in [2], in [3] and in experiment [13] was inactive. Also, the concentration at half-maximal activity (AC50) in experiment [14] was 25 µM (active).
`O=C(O)c1ccc2c(c1)nc(C(=O)NC1CCN(C3CC3)CC1)n2Cc1cc(-c2ccc(Cl)s2)on1`: the compound was called inactive in experiment [5], in experiment [2] and in experiment [3].
As to `Nc1ccc(S(=O)(=O)c2ccc(N)cc2)cc1`, the outcome in experiment [2] was inactive.
In the case of `O=C(OCCCCCOC(=O)c1ccccc1)c1ccccc1`, the outcome (in [5]; in experiment [6]; in the experiment with PPP2CA (gene 5515); in experiment [9]; in [10]; in experiment [15]) was inactive.
For `CC(C)CCCCCCOC(=O)C1CCCCC1C(=O)OCCCCCCC(C)C` (centres undefined), the outcome in [6] and in experiment [16] was inactive.
Consider `CC(C)c1ccc(C(=O)N=C(N)N)cc1S(C)(=O)=O`, for which the outcome in experiment [5] and in experiment [3] was inactive.
On to `CC(C)(C)c1csc(-c2cc3cc(OCc4ccccc4CC(=O)O)ccc3o2)n1`, for which the call in experiment [5], in experiment [17] and in experiment [18] was inactive.
Turning to `COC(=O)CCCCC(=O)OC`, the call in experiment [2], in experiment [10] and in experiment [18] was inactive.
`COC(=O)[C@H]1[C@H]2C[C@@H]3c4[nH]c5cc(OC)ccc5c4CCN3C[C@H]2C[C@@H](OC(=O)c2cc(OC)c(OC)c(OC)c2)[C@@H]1OC`: the outcome in experiment [6] was inactive. In addition, the AC50 in [19] is 21.1 µM (active).
In the case of `CC(C)(O)c1ccc(CNC(=O)c2cccnc2Oc2ccc(F)cc2)cc1`, the compound was classed as inactive in experiment [2].

These data come from PubChem BioAssay (EPA / NIEHS).
